Screening results (PubChem)
SMN2 splice enh: enhancers of SMN2 splice variant expression | Potency, µM (highest dose often 46.1 µM), without a hit: at the top dose activity change, positive = activation, actives largely listed as activators | 2.8% of 210,000 active | HEK293 SMN2-luciferase splicing reporter, luminescence, 30-36 h; also: % of control where 0% means no effect; nearly all actives have a fitted effect of over 55% in size
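HEK293 cells carry an SMN2 minigene-luciferase reporter in which exon 7 inclusion puts luciferase in frame. Cells were seeded at 2000 cells/well, attached for 10-12 hours, then exposed to compounds for 30-36 hours at 37C before ONE-Glo luminescence.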
NPC1 promoter act: activators of NPC1 promoter. Huh7 NPC1 promoter luciferase reporter, 24 h. Potency, µM (top dose mostly 9.22 µM), for inactives: top-dose activation, actives largely listed as activators. 2.4% of 320,000 active; also: % of control where 0% means no effect; nearly all actives have a fitted effect of over 60% in size
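Readout is luciferase luminescence, reflecting NPC1 promoter activation in stably transfected Huh7 cells after 24 h compound exposure at 37 °C in reduced-serum medium with 10% FBS.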
KinaseGlo FLuc: blocks Kinase-Glo luciferase, a counter-screen artifact; Potency, µM (titrated, usually from 38.3 µM), for inactives: at the highest dose activity change, negative = inhibition, most hits filed as inhibitors; 0.28% of 200,000 active; Q27757; Kinase-Glo luciferase, ATP luminescence, 8 min; also: % is scaled to controls: 0 for no effect and ±100 for the full control effect; nearly all actives have a fitted effect of over 60% in size
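Compounds were added to a substrate mix at pH 7.2 (50 mM imidazole, 10 uM ATP, within the enzyme's linear range), followed by Kinase-Glo detection reagent; luminescence was measured after 8 minutes at ambient temperature.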
ELG1 genotox: inducers of genotoxicity in HEK293T ELG1-luciferase cells. HEK293T ELG1-luciferase reporter, luminescence, 16 h. Potency, µM (titrated, usually from 46 µM), for the others: at the top dose activity change, positive = activation, usual class: activators. 1.3% of 330,000 active; also: % of control where 0% means no effect; nearly all actives have a fitted effect of over 60% in size
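After overnight (16 hr) compound treatment at 37 °C, ELG1-luciferase HEK293T cells were lysed with ONE-Glo; luminescence quantified 30 min later at room temperature.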
Rab9 prom act: activators of Rab9 promoter; Huh7 Rab9 promoter-luciferase reporter, luminescence, 24 h; Potency, µM (doses to about 9.22 µM), inactives show at the highest dose activation, negative = inhibition, actives largely listed as activators; 2.8% of 320,000 active; also: % of control where 0% means no effect; nearly all actives have a fitted effect of over 60% in size
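Rab9 promoter-driven luciferase in stably transfected Huh7 cells; 1500 cells/well rested 2 h, exposed to compound in DMSO for 24 h at 37 °C, 5% CO2. Luminescence read 10 min after adding luciferase reagent at ambient temperature.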
FLuc counter: firefly luciferase modulation, counter-screen for miR-21 project | purified FLuc, Km substrates, luminescence inhibition | P08659 | AID 588342 | Potency, µM (highest dose often 57.5 µM), inactives show top-dose activity change, negative = inhibition, actives largely listed as inhibitors | 6.9% of 360,000 active;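 also: plate controls were vehicle for no effect and reference inhibitor for full effect; nearly all actives have a fitted effect of over 55% in size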
Target sequence (P08659 whole entry, looked up): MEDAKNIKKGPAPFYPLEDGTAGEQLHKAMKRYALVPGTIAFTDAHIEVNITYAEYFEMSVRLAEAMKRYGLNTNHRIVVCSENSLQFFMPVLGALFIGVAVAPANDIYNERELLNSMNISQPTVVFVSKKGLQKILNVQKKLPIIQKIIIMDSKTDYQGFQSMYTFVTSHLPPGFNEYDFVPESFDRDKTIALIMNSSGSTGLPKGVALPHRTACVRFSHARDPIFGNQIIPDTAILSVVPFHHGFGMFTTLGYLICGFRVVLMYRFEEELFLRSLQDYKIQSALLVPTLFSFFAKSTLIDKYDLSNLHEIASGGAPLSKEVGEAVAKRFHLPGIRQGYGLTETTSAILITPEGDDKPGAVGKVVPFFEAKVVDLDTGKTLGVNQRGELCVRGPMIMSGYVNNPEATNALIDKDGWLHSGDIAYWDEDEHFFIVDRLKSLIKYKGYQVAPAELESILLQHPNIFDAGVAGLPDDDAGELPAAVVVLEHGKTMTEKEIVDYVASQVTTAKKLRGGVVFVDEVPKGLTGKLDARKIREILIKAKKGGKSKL
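Purified P. pyralis luciferase (10nM final) with 10uM D-luciferin and 10uM ATP (Km levels) in 50mM Tris acetate pH 7.5, 10mM Mg acetate, 0.01% Tween-20, 0.05% BSA; qHTS 6-point titration, ~60 µM downward; luminescence read.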
Starred values were filed as active, the others as inactive; u = inconclusive; x = not tested or not shown; [ ] = remark or other dose. Rows were chosen to be rich in hits. Some 7.4% of all compounds tested hit in one or more screens of this group. Calls follow the shape of the dose curve; as a rule, active = well fitted curve in the direction sought with a large enough effect; inconclusive = small, poorly fitted or top-dose-only effect, or another doubt; inactive = no such curve, though single readings can be large; an effect the other way counts as inactive or inconclusive. Potency is read from the fitted curve at half-maximal effect.

SMILES | SMN2 splice enh | NPC1 promoter act | KinaseGlo FLuc | ELG1 genotox | Rab9 prom act | FLuc counter
COC(=O)C1=C(C(=O)OC)[C@@H]2N(Cc3ccccc3)c3ccccc3[C@@]23C[C@@H](C(=O)OC)N(C(=O)C2CCC2)C3=N1 | 3%[9.22 µM] | x | -3%[7.66 µM] | x | x | x
Cc1ccc(S(=O)(=O)N2CCCCC2)cc1NC(=O)c1ccc2ccccc2n1 | 11% | 9% | 2% | 0% | 13% | 27µM*
COC(=O)c1ccc2c(CCO)c[nH]c2c1 | x | u | x | u | 29% | 24µM*
CCCCN(C)CCNC(=O)C1CCN(c2nc3ccc(CC)cc3s2)CC1 | 10% | x | x | x | x | 12µM*
O=C(CSc1nnc(NC(=O)c2ccccc2Cl)s1)Nc1ccc2c(c1)oc1ccccc12 | 35µM* | 3.5µM* | -10% | u | u | 0.95µM*
COc1ccc(N2CCN(C(=S)NCc3ccccc3)CC2)cc1 | 8% | -5% | -1% | -5% | 3% | -1%
O=C(NNC(=O)c1ccc(Cl)cc1Cl)Nc1ccccc1 | 12% | 1% | -4% | -1% | -1% | -3%
Cc1cc(-c2csc(NC(=O)c3cc4ccccc4o3)n2)c(C)n1C | 2% | 13% | -2% | 6% | 23% | 9.5µM*
CCc1cc2cc(C(=O)N3CCN(Cc4ccccc4)CC3)sc2s1 | -20% | x | -2% | x | x | 17µM*
O=C(O)/C=C/c1ccc([N+](=O)[O-])o1 | 6% | -4% | 7% | 0% | -4% | 3%
COc1ccccc1/C=N/OC(=O)c1ccc(F)cc1 | x | 3% | x | 3% | 1% | 3.4µM*
COc1ccc(NC(=O)COC(=O)Cn2nnc3ccccc32)cc1 | -2% | -3% | -1% | 0% | 0% | -10%
COc1ccc(C)cc1NC(=O)C(=O)NCCc1csc(-c2ccc(C)cc2)n1 | x | x | x | x | x | -1%
CCN(CC)c1ccc(/C=N/NC(=O)C2CC2)cc1 | x | 16% | x | u | u | 15µM*
N#Cc1cc(-c2ccccc2)cnc1Sc1ccccc1 | 6% | 1% | -4% | 0% | 5% | 21µM*
COc1ccc2cc(-c3[nH]ncc3CN3CCCCO3)ccc2c1 | x | 18% | 1% | 12% | u | 15µM*
Cc1ccc(S(=O)(=O)CCC(=O)OCC(=O)c2cc(C)n(C)c2C)cc1 | x | -2% | x | 3% | -1% | u
O=C(CCCl)N1CCN(c2nc(-c3ccccc3)cs2)CC1 | x | u | x | 14% | u | 15µM*
CCOC(=O)N1CCN(C(=O)COC(=O)c2ccc(Cl)nc2)CC1 | x | x | x | -2% | x | x
O=C(Cn1cc(C(=O)C2CC2)c2ccccc21)Nc1ccc(Br)cc1 | -6% | x | x | x | x | 3%
Cc1cc(C(=O)Nc2cccc(C(=O)O)c2)c(C)o1 | u | 3.5µM* | -7% | u | 4µM* | 11µM*
Cc1nn(S(=O)(=O)c2cccc([N+](=O)[O-])c2)c(C)c1S(=O)(=O)N1CCOCC1 | x | -1% | x | -1%[9.26 µM] | 9% | -2%
COc1ccc2ccccc2c1/C=N/NC(=O)c1ccc(C)nc1 | x | 2% | x | 1% | 4% | 21µM*
CCOC(=O)C1C(C(=O)OC)=C(CC(C)C)c2ccccc2N1S(=O)(=O)C(F)(F)F (configuration not stated) | x | x | 3%[39.9 µM] | x | x | x
CCOc1ccc(C(=O)COC(=O)c2cccc(-n3cnnn3)c2)cc1 | x | u | x | 23% | u | 2.7µM*
SMILES | SMN2 splice enh | NPC1 promoter act | KinaseGlo FLuc | ELG1 genotox | Rab9 prom act | FLuc counter
C/C(=N\NC(=O)c1ccccc1[N+](=O)[O-])c1c(O)cc(C)oc1=O | -24% | 1% | 2% | 0% | -9% | -1%
O=C1CC(c2ccccc2)CC(O)=C1C=NCCN1CCN(Cc2ccccc2)CC1 (configuration not stated) | x | -6% | x | -4% | -2% | -1%
Cc1ccc(OCC(=O)Nc2ccncc2)c(C)c1 | x | -4% | x | 12% | 4% | 12µM*
CC1CCN(S(=O)(=O)c2ccc(C(=O)N3CCCC3C(=O)O)cc2)CC1 (configuration not stated) | x | -1% | x | 0% | 2% | x
N#C/C(=N\Nc1ccccc1)C(=N)N1CCCCC1 | 11µM* | 2µM* | -1% | 6.5µM* | u | 5.4µM*
Cc1cccc(NC(=O)CSc2nnc(-c3ccccc3C)o2)c1 | 13µM* | u | -1% | u | 4µM* | 0%
O=C(Nc1ccc(S(=O)(=O)Nc2ncccn2)cc1)c1cc(=O)c2ccccc2o1 | -1% | x | x | x | x | 4%
CCOc1ccc(-c2nn[nH]n2)cc1 | 28% | 10% | -8% | 3% | -4% | 11µM*
CCc1ccc2nc(N3CCC(C(=O)O)CC3)sc2c1 | u | x | x | x | x | 0.21µM*
CCc1[nH]nc2c1C(c1ccc(Br)s1)C(C#N)=C(N)O2 (configuration not stated) | u | -6% | -1% | 13% | -3% | -2%
O=[N+]([O-])c1ccc(O)c(/C=N/Nc2ccc(Cl)nn2)c1 | -66% | 3.2µM* | -4% | 7% | -5%[1.84 µM] | u
O=C(NCCSCc1c(F)cccc1Cl)Nc1ccccc1 | x | 18% | x | 4% | 9% | 17µM*
COc1cc(SC)ccc1C(=O)NC(C)C | -2% | -3% | -1% | 4% | -4% | -4%
Cn1c2c(c(=O)n(C)c1=O)C(c1ccc(Br)cc1)C(C#N)=C(N)N2 (configuration not stated) | x | 0% | x | 4% | u | 2%
COc1cc(C)ccc1OCCCOc1c(Cl)cccc1Cl | -27% | -1% | -1% | 1% | -1% | -14%
COc1cc(CNc2ccc(N3CCCC3)cc2)ccc1OCc1ccccc1F | 18µM* | 13% | -21% | 13% | 19% | u
Cc1cccc(-c2nc(SCCCOc3ccccc3Cl)n3[nH]c(=O)cc3n2)c1 | x | x | x | x | x | 6.7µM*
O=C(NCCCNC(=O)c1ccccn1)c1cccc(F)c1 | x | -7% | x | 4% | 4% | 3%
CN(C)S(=O)(=O)Oc1cccc(C(=O)Nc2ccccc2Cl)c1 | 12% | 28% | 1% | u | 5.6µM* | 21µM*
Cc1cc(C)n(-c2ccc(NC(=O)C3CCCCN3C(=O)c3sccc3C)cc2)n1 (configuration not stated) | x | 2% | x | -16% | 5% | -2%
O=C(Nc1ccc(Br)cc1)N1CCCCCC1 | x | u | x | u | 2.2µM* | 11µM*
Cc1ccc(N=C2CCCCCN2C)c(C#N)c1 | 1% | 0% | -2% | -3% | -1% | -12%
COC(=O)c1sccc1NC(=O)Nc1ccc(C)cc1C | x | 5% | x | 10% | 7% | -18%
C[C@@H](CO)NC(=O)c1ccc2c3n(nc2c1)-c1ccccc1CO3 | x | 0.45µM* | x | u | u | 0.6µM*
O=c1c(Cl)c(NCc2ccccc2Cl)cnn1C12CC3CC(CC(C3)C1)C2 | -51% | -4% | 5% | 1% | -4% | 12µM*
